Data reported in PubChem BioAssay AID686970 (National Center for Advancing Translational Sciences (NCATS), 2013).
About 6,000 (1.7%) of roughly 360,000 compounds were called active. Roughly 8% stayed inconclusive and do not appear here. Calls come from the whole dose curve; as a rule, active = well fitted cell-killing curve with a large enough effect; inconclusive = small, poorly fitted or top-dose-only effect, or effect the other way; inactive = flat fitted curve, though single readings scatter. The entries come from a sample that favours actives as a whole. Entries that show only a call come without a potency.

assay: qHTS for induction of synthetic lethality in tumor cells producing 2HG: qHTS for the HT-1080-NT fibrosarcoma cell line; settings: HT-1080-NT fibrosarcoma viability, CellTiter-Glo ATP luminescence, 48 h; series mostly up to 46.1 µM;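 note: NT is the 2HG producing partner of a matched IDH1 knockdown line; nearly all actives have a fitted effect of over 55% in size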
Procedure, shortened: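 A 48-hour cytotoxicity screen used HT-1080-NT cells plated 2 hours before compound delivery. ATP-based CellTiter-Glo luminescence measured viability, normalized to DMSO and no-cell controls.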
Potency is the fitted concentration of half-maximal effect.

Compound | Potency
CS(=O)(=O)N1CCCCC1c1cc(C(=O)NCc2ccccc2)no1 (stereo not given) | inactive
Cc1ccccc1NC(=O)CSc1nc2ccc(Nc3nc(N4CCOCC4)nc(N4CCOCC4)n3)cc2s1 | inactive
CC(C)Cc1ccc(-c2cc3nc(NCc4cccc(Cl)c4)ccn3n2)cc1 | 23.1 µM (active)
O=C(N/N=C/c1ccc(Cl)cc1)c1nc2ccc([N+](=O)[O-])cc2c(=O)[nH]1 | inactive
CCCOC(=O)c1[nH]c2c(c1C)C(=O)CC(c1cccs1)C2 (stereo not given) | 1.3 µM (active)
N#Cc1c(NC(=O)C2CCCO2)sc2c1CCCCC2 (stereo not given) | inactive
Cc1ccc(S(=O)(=O)N2CC3C(=O)C[C@@H](c4ccccc4Cl)N(S(=O)(=O)c4ccc(C)cc4)C3CC2c2ccccc2)cc1 (stereo not given in full) | inactive
CCN1CCN(CCNC(=O)c2ccc(/C=C3/Sc4ccccc4N(Cc4cccc(C)c4)C3=O)cc2)CC1 | 23.1 µM (active)
N=c1c2c(-c3ccccc3)c(-c3ccccc3)oc2ncn1Cc1ccco1 | 23.1 µM (active)
CC[C@@H]1Cc2cc(O)ccc2C2=C1c1ccc(O)cc1C[C@H]2CC | 18.4 µM (active)
CC1(C(=O)NS(=O)(=O)c2ccc(Cl)cc2)CCN1C(=O)CC1CCCC1 (stereo not given) | inactive
O=C(COC(=O)/C=C/c1ccc(Cl)cc1)NC1CCS(=O)(=O)C1 (stereo not given) | inactive
CCOC(=O)[C@]12CCC=C1N(Cc1ccco1)C(=O)[C@H](CC(=O)N1CCSCC1)C2 | inactive
COc1ccc(S(=O)(=O)N2CCC(C(=O)NCCC(=O)NCCc3cccc(F)c3)CC2)cc1 | inactive
CCOC(=O)N1CCN(C(c2ccnc3ccccc23)c2nnnn2-c2c(C)cccc2C)CC1 (stereo not given) | inactive
Fc1ccc2[nH]c3c(N4CCN(Cc5ccc6c(c5)OCO6)CC4)ncnc3c2c1 | 23.1 µM (active)
COc1cccc(CN(C)CC(O)COC(c2ccccc2)c2ccccc2C)c1 (stereo not given) | 23.1 µM (active)
COc1cccc(CNc2nc(NCc3ccccc3OC)nc3ccsc23)c1 | 23.1 µM (active)
CCc1nc2ccc(C(=O)Nc3ccc(OC)c(OC)c3)cn2c1N(C)C(=O)c1cccc(OC)c1 | inactive
COc1ccc(-c2ccc3[nH]c4c(c3c2)CCN2C[C@H]3[C@H](C)ON(C)[C@H]3C[C@@H]42)cc1 | inactive
COc1ccc(COC[C@H](CC(C)C)N2CCN(C(=O)c3cccc(C(F)(F)F)c3)CCC2=O)cc1 | inactive
COc1cccc(CNC(=O)CN2C(=O)NC(Cc3ccccc3)(c3ccccc3)C2=O)c1 (stereo not given) | inactive
CCOC(=O)c1cc(-c2sc(NC(=O)c3ccccc3)nc2C)n(Cc2ccccc2)n1 | inactive
N=c1n(Cc2ccc(Cl)cc2)c2ccccc2n1CC(O)c1ccco1 (stereo not given) | 23.1 µM (active)

Compound | Potency
Cc1ccc(NS(=O)(=O)c2ccc(C(C)(C)C)cc2)cn1 | inactive
COc1cccc(/C=N/Nc2cc(C)nc(-c3ccccc3O)n2)c1O | 8.2 µM (active)
Cc1ccsc1C(=O)OCC(=O)c1cc(C)n(CC2CCCO2)c1C (stereo not given) | inactive
Cc1cccc(C(=O)Nc2ccc(C(=O)N/N=C/c3cccc(C)n3)cc2)c1 | inactive
CN1OC[C@@H]2CN[C@H](c3ccc(-c4ccccc4)cc3)C[C@@H]21 | inactive
COc1cccc(-n2c(SCC(=O)NC3CCS(=O)(=O)C3)nc3ccccc3c2=O)c1 (stereo not given) | inactive
CCOc1cccc(-n2nnnc2-c2ccc(OC)cc2)c1 | 5.8 µM (active)
c1ccc2c(c1)nnn2-c1ccncc1 | inactive
CC(C)(C)Nc1nc(-c2ccccn2)nc2ccccc12 | inactive
CCc1nc(C)cn1S(=O)(=O)c1cc(OC)c(C)cc1C | inactive
Cc1ccc(CN(C)C[C@@H]2OCc3cnnn3CCCC(=O)N([C@@H](C)CO)C[C@H]2C)cc1 | inactive
Cc1ccc(NC(=S)N(CCCN2CCCC2)Cc2cccn2Cc2ccc(Cl)cc2)cc1 | 23.1 µM (active)
Clc1ccc(-c2cc(-c3ccccn3)on2)c(Cl)c1 | inactive
Nc1nc2c(Br)ccc(Br)c2cc1C(=O)NCCc1ccccc1 | inactive
Cc1ccc(C(=O)N2CCCc3ccccc32)c(Cl)c1 | inactive
Cc1ccc(S(=O)(=O)/N=C2\C=C(NS(=O)(=O)c3ccc(C)cc3)C(=O)c3ccccc32)cc1 | inactive
Cc1nc(C(F)(F)F)ccc1C(=O)N1CCC1(C)C(=O)NS(=O)(=O)c1ccc(F)cc1F (stereo not given) | inactive
Cc1onc(-c2ccccc2)c1-c1nnc(COC(=O)c2ccc(N(C)C)cc2)o1 | inactive
CCc1nc2c(OCc3ccc(Cl)cc3Cl)cccn2c1N(C)C(=O)C(C)C | 16.4 µM (active)
CN(c1ccccc1)S(=O)(=O)c1ccc(Cl)c(C(=O)NCCc2c[nH]c3ccccc23)c1 | inactive
COc1ccc2[nH]c(C(=O)N/N=C/c3cc(OC)c(OC)c(OC)c3)cc2c1 | inactive
COc1cc([N+](=O)[O-])ccc1NC(=O)COC(=O)CCOc1ccc(C)cc1 | 20.6 µM (active)
Cc1ccc(-n2c(SCC(=O)NCCC3=CCCCC3)nc3n[nH]c(C)c3c2=N)cc1Cl | 23.1 µM (active)
CCc1nnc(NC(=O)c2cc(S(=O)(=O)N3CCCCC3)ccc2C)s1 | inactive

Compound | Potency
Cc1ccccc1S(=O)(=O)NC(=O)C1(C)CCN1C(=O)C1(c2ccccc2)CCCC1 (stereo not given) | inactive
CCN1CCN(CC(=O)Nc2sc3c(c2C#N)CCC3)CC1 | inactive
Nc1ncnc2c1ncn2[C@@H]1O[C@H](C(=O)NCC(F)(F)F)[C@@H](O)[C@H]1O | inactive
CN(C)CCCOc1ccc(-c2ccc3nccn3c2)cn1 | inactive
COc1cc(NC(=O)C2=C(C)OCCS2)c(Cl)cc1C(=O)NCCCN1CCCC(C)C1 (stereo not given) | inactive
O=C(O)C1CCCN1c1nc(Cl)ccc1[N+](=O)[O-] (stereo not given) | inactive
O=C(NCc1ccccn1)[C@@H]1CCCN1C(=O)[C@@H]1CCCN1C(=O)c1ccccc1 | inactive
Clc1cccc(N=C2NN=C(c3ccc4c(c3)OCCO4)CS2)c1 | 10 µM (active)
O=C(NCc1ccccc1Cl)c1csc([C@@H]2O[C@H](CO)[C@@H](O)[C@H]2O)n1 | inactive
O=C(c1ccc(Oc2ccc(Cl)cc2)c([N+](=O)[O-])c1)N1CCCC1 | inactive
CCN(CCCCOC(=O)c1ccc(OC)c(OC)c1)C(C)Cc1ccc(OC)cc1 (stereo not given) | 18.4 µM (active)
O=C(COC(=O)c1cccc(Cl)c1Cl)NC1CCCCCC1 | inactive
O=C(NCCOc1ccccc1)N1[C@H]2CC[C@@H]1C=C(c1ccc(F)cc1OCc1ccccc1)C2 | inactive
O=C(NCc1ccccc1)C1c2ccccc2OCC(=O)N1CCCN1CCOCC1 (stereo not given) | inactive
O=C(Nc1ccc(F)cc1)C1CCN(C(=O)c2ccc([N+](=O)[O-])cc2)CC1 | inactive
CCc1nnc(NC(=O)C2CCCN2S(=O)(=O)c2ccccc2)s1 (stereo not given) | inactive
Cc1cc(C)c(-c2c(O)c3ccccc3n(C)c2=O)c(C)c1 | inactive
CC[C@@H]1CC2=C(C(=O)OC(C)(C)O2)[C@@H](CC)O1 | inactive
Nc1[nH]c(C(=O)c2ccccc2)c(-c2ccc(Br)cc2)c1C(=O)NC1CC1 | inactive
COc1cccc(-c2cc3nc(NCc4ccccc4OC)n(C)c(=O)c3s2)c1 | inactive
COc1ccc(NC(=O)CSc2nnnn2-c2cccc(OC)c2)cc1 | inactive
CCC(C)C(CO)NC(=O)/C=C/[C@H]1O[C@@H](n2cnc3c(NC(=O)c4ccccc4)ncnc32)[C@H](O)[C@@H]1O (stereo not given in full) | inactive
Cc1noc(C)c1-c1ccc(C(=O)NCc2ccncc2)c2occc12 | inactive
Cc1cccc(C)c1NC(=O)CNC(=O)c1ccc(N2CCOCC2)c([N+](=O)[O-])c1 | inactive

Compound | Potency
N#Cc1ccc(C(C(=O)NCc2ccccc2)n2c(=O)c(-c3ccco3)nc3ccccc32)cc1 (stereo not given) | inactive
CCCCN1CC(C)(C)[C@H](CC(=O)Nc2ccc(Br)cc2)C1=O | inactive
Cc1cc(C)c(NC(=O)c2oc3ccccc3c2COc2ccccc2)c(C)c1 | inactive
CCc1ccc2nc(N(CCCN(C)C)C(=O)c3ccc4c(c3)OCCO4)sc2c1 | 20.6 µM (active)
O=C(OCc1ccccc1)N1CCC2CC1c1cc(N3CCN(S(=O)(=O)c4cc(Cl)cc(Cl)c4)CC3)ccc12 (stereo not given) | inactive
Cc1cccc(-c2cnc(C(O)c3ccc4ccccc4c3)[nH]2)c1 (stereo not given) | inactive
Cc1cc2nc(-c3ccc(F)cc3)c(Cc3ccsc3)n2c(C)c1Br | inactive
CCOC(=O)N1CCN(S(=O)(=O)c2ccc(Br)cc2)CC1 | inactive
CN(C)C(CNC(=O)c1cc2ccccc2o1)c1ccccc1 (stereo not given) | inactive
C[C@@H]1CN([C@@H](C)CO)C(=O)CCCn2nncc2CO[C@H]1CN(C)Cc1ccc(C(F)(F)F)cc1 | inactive
C(=C\c1ccccc1)/CSc1nnc(-c2cccnc2)n1Cc1ccco1 | inactive
CC(C)(C)OC(=O)N1CCN(C(=O)c2[nH]c(C(F)(F)F)nc2-c2ccccc2)CC1 | inactive
COc1ccccc1CNC(=O)c1cc(=O)c2ccccc2o1 | inactive
CC(=O)C[C@@H]1OC[C@H](CO)N1S(=O)(=O)c1ccc(C)cc1 | inactive
O=C(NC(c1ccc(-c2ccccc2)cc1)c1cnccn1)C1CCN(CCOc2ccc(Cl)cc2Cl)CC1 (stereo not given) | 20.6 µM (active)
COc1ccc(C(=O)Nc2cccc(S(C)(=O)=O)c2)cc1 | inactive
Cc1ccc(Cn2c(C)c3cnn(CC(=O)NCCN4CCOCC4)c(=O)c3c2C)cc1 | inactive
CCCCCCNC(=O)O[C@]12C[C@@H](C(=O)OC)[C@@H](C(=O)OC)C[C@@]1(O)CN(S(=O)(=O)c1ccc(C)cc1)C2 | inactive
COc1ccc(-c2cc(C)nc3nc(N)nn23)cc1 | inactive
Cc1ccccc1C1=N/C(=C/c2cccnc2)C(=O)O1 | inactive
Cc1ccc(-c2c(N)nc3ncccn23)cc1 | inactive
CCOC(=O)c1[nH]ncc1CN1CCCC(C(=O)c2ccc(OC)cc2C)C1 (stereo not given) | inactive
Cc1ccc(S(=O)(=O)N[C@H]2CCC[C@@H]2O)cc1 | inactive
